In PubChem BioAssay one finds z-score data, which are given here for 27 compounds.

Activity calls are given as the source filed them.

This experiment in a line: change in splice reporter luminescence, either direction, cell-based, HEK293, spliceosome inhibition project, primary screen (AID 1101).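 Note: HEK293 cells carrying a splicing-competent luciferase reporter gene; test concentration not given here.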 As to conditions: HEK293 splicing luciferase reporter, 24 h, higher = more signal, called active from +8 up or from −8 down. (A reporter such as luciferase makes a cellular process visible.)
As to `CC(C)CN1CCc2nc(-c3ccccc3)c3c(c2C1)CO[C@@H](C)C3`, the z-score was 0.185 (inactive).

For the compound `COCC#Cc1ccc([C@@H]2N[C@H](C(=O)O)CC[C@H]2C)cc1`, the z-score was -1.63 (inactive).

On to `C[C@@H](c1ccccc1)N1C(=O)[C@H]2[C@H]3[C@H](O)[C@H](O)CC(=NOC[C@@H](O)COCc4ccco4)[C@H]3CC[C@H]2C1=O`, for which the z-score is 0.319 (inactive).

Turning to `CCOC(=O)[C@H](CC(C)C)NC(=O)CCC1CC(OC(=O)NCc2ccc3c(c2)OCO3)CC2(CCCC(COC(=O)NCCc3ccc(Cl)cc3)O2)O1` (some centres not stated), the z-score was 0.0274 (inactive).

On to `C#CCCCON=C1C[C@@H](O)[C@@H](O)[C@@H]2[C@@H]3C(=O)N(C4CCCCC4)C(=O)[C@@H]3CC[C@@H]12`, for which the z-score was 0.466 (inactive).

Regarding `CC(C)=CCCC(C)=CCON=C1C[C@@H](O)[C@@H](O)[C@@H]2[C@@H]3C(=O)N(c4cccc(Oc5ccccc5)c4)C(=O)[C@@H]3CC[C@H]12`, the z-score is 0.467 (inactive).

`COc1ccc(O[C@H]2C=C[C@@H](C#Cc3ccccc3)O[C@@H]2CO)cc1`: the z-score was 1.45 (inactive).

Consider `CCCNC(=O)OC[C@H]1O[C@H](CCON=C[C@@H](NS(=O)(=O)c2ccc(C)cc2)[C@H](C)C=CCC(=O)OC)C=C[C@@H]1Oc1ccc(OC)cc1`, for which the z-score was -0.362 (inactive).

As for `COC(=O)[C@H](C)NC(=O)CCC1CC(OC(=O)NCc2cccc3ccccc23)CC2(CCCC(COC(=O)NCCCN3CCCC3=O)O2)O1` (some centres not stated), the z-score is -0.915 (inactive).

In the case of `COC(=O)[C@H](C)NC(=O)CCC1CC(OC(=O)NCCc2ccc(F)cc2)CC2(CCCC(COC(=O)NCC3CCCCC3)O2)O1` (some centres not stated), the z-score is -0.863 (inactive).

For `COC(=O)[C@H](C)NC(=O)CCC1CC(OC(=O)NCc2ccc3c(c2)OCO3)CC2(CCCC(COC(=O)NCCc3ccc(Cl)cc3)O2)O1` (some centres not stated), the z-score is -0.51 (inactive).

Consider `COc1ccc(COC(=O)NN=C2C[C@@H](O)[C@@H](O)[C@@H]3[C@@H]4C(=O)N([C@@H](C)c5ccccc5)C(=O)[C@@H]4CC[C@@H]23)cc1`, for which the z-score was 0.158 (inactive).

For `COc1ccc(O[C@H]2C=C[C@@H](c3ccccc3)O[C@@H]2COC(=O)CCC(C)=NOC[C@@H](O)COCc2ccco2)cc1`, the z-score was -0.909 (inactive).

For `CCN1C(=O)[C@H]2[C@H]3[C@H](O)[C@H](O)CC(=NOCC(C)C)[C@H]3CC[C@H]2C1=O`, the z-score was 0.72 (inactive).

`CC(=O)OC[C@H]1O[C@H](C#CCC2CCCCC2)C=C[C@@H]1OC(C)=O`: the z-score was -0.531 (inactive).

For the compound `CCN1C(=O)[C@H]2[C@H]3[C@H](O)[C@H](O)CC(=NOC[C@@H](O)[C@H]4O[C@@H]5OC(C)(C)O[C@@H]5[C@H]4O)[C@@H]3CC[C@H]2C1=O`, the z-score is 0.217 (inactive).

`C[C@@H]1CC[C@@H](C(=O)O)N[C@H]1c1cccc(N2CCOCC2)c1`: the z-score is -1.02 (inactive).

As for `CCOC(=O)NN=C1C[C@@H](O)[C@@H](O)[C@@H]2[C@@H]3C(=O)N(c4ccc(F)cc4F)C(=O)[C@@H]3CC[C@H]12`, the z-score was -1.43 (inactive).

Turning to `CCC1=NOC(CCC2CC(OC(=O)NCc3cccc4c3OCO4)CC3(CCCC(COC(=O)NCCc4ccc(Cl)cc4)O3)O2)C1` (configuration not stated), the z-score is 0.116 (inactive).

Consider `CCOC(=O)CCN1C(=O)[C@H]2[C@H]3[C@H](O)[C@H](O)CC(=NO[C@@H]4O[C@H](CO)[C@@H](O)[C@H](O)[C@H]4O)[C@@H]3CC[C@H]2C1=O`, for which the z-score is -0.104 (inactive).

Take `CCOC(=O)[C@H](CC(C)C)NC(=O)CCC1CC(OC(=O)NCc2ccc3c(c2)OCO3)CC2(CCCC(COC(=O)NCc3ccccc3)O2)O1` (some centres not stated): the z-score was -0.403 (inactive).

For `CC(C)C(=O)N[C@H]1CCCN1C(=O)C=Cc1ccccc1`, the z-score was 0.539 (inactive).

On to `COC(=O)[C@H](C)NC(=O)CCC1CC(OC(=O)NCc2cccc3ccccc23)CC2(CCCC(COC(=O)NCc3ccccc3)O2)O1` (some centres not stated), for which the z-score was -0.829 (inactive).

As to `CCOC(=O)[C@H](CC(C)C)NC(=O)CCC1CC(OC(=O)NCCc2ccc(F)cc2)CC2(CCCC(COC(=O)NCc3cccc4ccccc34)O2)O1` (some centres not stated), the z-score is -1.61 (inactive).

Consider `COC(=O)CC=C[C@@H](C)[C@@H](C=NOC(C)CN1CCCCc2nc(C)c(C)cc21)OC` (some centres not stated), for which the z-score is 0.854 (inactive).

Consider `CCN1C(=O)[C@H]2[C@H]3[C@H](O)[C@H](O)CC(=NOC[C@@H](O)COCc4ccco4)[C@H]3CC[C@H]2C1=O`, for which the z-score is 0.0809 (inactive).

Regarding `COCCNC(=O)OCC1CCCC2(CC(OC(=O)NCc3cccc4ccccc34)CC(CCC(=O)N[C@@H](C)C(=O)OC)O2)O1` (some centres not stated), the z-score was -0.674 (inactive).
